Laboratory results from PubChem BioAssay (NCI).
The panel holds about 83,000 compounds, 20% with a hit somewhere; the sample as a whole holds those more often.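 Method: cells in 96-well plates; compound added at one concentration; 48 h incubation; percent growth measured; values under 10 scored active.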 Values without a mark were called inactive. Activity calls are given as the source filed them.

tested on: DU-145 prostate; experiment: NCI-60 one-dose screen, 48 h (100 = growth as untreated, 0 = no growth, -100 = all killed); details: 10 µM unless noted

Q: How did the growth turn out when `FC(F)(F)c1cc(-c2nnc3n2N=C(Cl)CS3)cc(C(F)(F)F)c1` was run?
A: 112%

Q: How did the growth turn out when `COc1ccc(/C=C/c2nc3ccccc3c(=O)n2-c2ccc(C#Cc3ccc(C(C)(C)C)cc3)cc2C)c(OC)c1` was run?
A: 109%

Q: `Cc1cc(O)c2cc3c(O)c(O)ccc3cc2c1` was tested. Which growth did it give?
A: 105%

Q: `COc1ccc(-c2nc3ccccc3n3cccc23)cc1` was tested. Which growth did it give?
A: 119%

Q: With `CCOC(=O)c1cc(C(=O)OCC)c(C)nc1C` as the molecule, how does the growth read?
A: 109%

Q: Which growth does the source give for `CN1C(=O)N(C)C2C1NN=c1s/c(=C\c3ccc(Br)cc3)c(=O)n12` (centres undefined) here?
A: 17.2%

Q: With `O=C1OCC2=C1C(c1ccccc1)c1cc3c(cc1N2CCO)OCO3` (centres undefined) as the molecule, how does the growth read?
A: 69.4%

Q: With `CCC1N=C(N)N=C(N)N1c1ccc(Cl)cc1` (centres undefined) as the molecule, how does the growth read?
A: 105%

Q: How did the growth turn out when `COc1cc(OC)cc(-c2ccc(-c3ccc(C(=N)N)s3)s2)c1` was run?
A: -74.2% (active)

Q: How did the growth turn out when `Cc1cccc(N=NC(=S)NNc2cccc(C)c2)c1` was run?
A: 122%

Q: Which growth does the source give for `CCn1c(Cc2ccccc2Nc2c(Cl)cccc2Cl)nnc1SCC(=O)Nc1cccc(OC)c1` here?
A: 94%

Q: How did the growth turn out when `NC(=S)N1N=C(c2ccc(Cl)cc2)CC1c1cc2ccccc2[nH]c1=O` (centres undefined) was run?
A: 118%

Q: `CC(C)c1nc2ccccc2n1CC(=O)N/N=C/c1cccc(O)c1` was tested. Which growth did it give?
A: 104%

Q: For `COc1ccc(Oc2nc(Nc3ccc(N4CCOCC4)cc3)ncc2NC(=O)Nc2cccc(OC)c2)cc1`, which growth is on record?
A: 47.5%

Q: `Clc1cccc(CNc2c3ccccc3nc3ccccc23)c1` was tested. Which growth did it give?
A: 31.6%

Q: `O=C1OCC2=C1C(c1ccccc1)c1cc3c(cc1N2CCO)CCC3` (centres undefined) was tested. Which growth did it give?
A: 2.03% (active)

Q: How did the growth turn out when `C=C1C(=O)O[C@H]2[C@H]1CC/C(COC(=O)NCc1[nH]nc3ccccc13)=C\CC[C@@]1(C)O[C@@H]21` was run?
A: 12.2%

Q: For `CC(=O)Oc1c(Cl)c(Cl)c(Cl)c(Cl)c1Cl`, which growth is on record?
A: 105%

Q: With `CC(=O)Nc1c(Br)cc2c(c1Br)Cc1cc(Br)ccc1-2` as the molecule, how does the growth read?
A: 91.9%

Q: `Cc1ccc(C(CN(C)C)C(=O)c2ccccc2)cc1` (centres undefined) was tested. Which growth did it give?
A: 34.7%

Q: How did the growth turn out when `CCOC(=O)C(CCCCC(NC(C)=O)(C(=O)OCC)C(=O)OCC)(NC(C)=O)C(=O)OCC` was run?
A: 113%

Q: For `O=[N+]([O-])c1ccc(SSc2ccc([N+](=O)[O-])cc2Cl)c(Cl)c1`, which growth is on record?
A: 99.5%

Q: `COc1cc(/C=C2\CN(C(=O)OC(C)(C)C)C/C(=C\c3ccc(O)c(OC)c3)C2=O)ccc1O` was tested. Which growth did it give?
A: 101%

Q: How did the growth turn out when `O=S1(=O)NCCN1CCNc1nccc(-c2c(-c3cccc(O)c3)nc3sccn23)n1` was run?
A: 106%

Q: `CNCCCn1c2c(c3ccc(Cl)cc3c1=O)C(=O)c1cc(OC)cnc1-2` was tested. Which growth did it give?
A: -85.2% (active)

Q: For `O=C(/C=C/c1ccccc1)c1c[nH]c2ccccc2c1=O`, which growth is on record?
A: 7.22% (active)

Q: `N=C(N)c1ccc(-c2ccc(-c3ccco3)o2)cc1F` was tested. Which growth did it give?
A: 31.3%

Q: Which growth does the source give for `C[C@@H]1N=C(c2ccc3ccccc3c2)Nc2nc3ccccn3c2C1=O` here?
A: 73.3%

Q: With `COc1ccc2[nH]cc(C3(c4c[nH]c5ccc(OC)cc45)C(=O)Nc4ccc(F)cc43)c2c1` as the molecule, how does the growth read?
A: 81.2%

Q: For `CC(=O)Nc1ccc(/C=N/N2CCCCCC2)cc1`, which growth is on record?
A: 102%

Q: Which growth does the source give for `COc1cc(-c2nn(C(=O)NCCN3CCN(C)CC3)cc2-c2ccncc2)ccc1Cl` here?
A: 87.2%

Q: `COc1cc(C2CC(=O)Nc3c2cnn3C)cc(OC)c1OC` (centres undefined) was tested. Which growth did it give?
A: 108%

Q: For `COc1cc2c(c(OC)c1O)C(=O)C(OC)C(c1ccc(O)c(O)c1)O2` (centres undefined), which growth is on record?
A: 5.45% (active)

Q: `CCOC(=O)C1C(=O)C=C(c2ccccc2)CC1c1sc(N(C)Cc2ccccc2)nc1Cl` (centres undefined) was tested. Which growth did it give?
A: 107%

Q: With `CC(C)[C@@H]1C=C2CC[C@H]3[C@](C)(CN)CCC[C@]3(C)[C@H]2CC1` as the molecule, how does the growth read?
A: 44.1%

Q: How did the growth turn out when `CC1(C)CN(CCNc2nccc(-c3c(-c4cccc(O)c4)nc4sccn34)n2)S(=O)(=O)N1` was run?
A: 67.9%

Q: For `CCNC(=O)c1ccc2c(c1)nc(-c1ccc(Cl)cc1)n2-c1cc(C(C)(C)C)[nH]n1`, which growth is on record?
A: 71.4%

Q: For `CCc1c(C)c2ccc(O)c(-c3cc(-c4ccccc4)c(C#N)c(=O)[nH]3)c2oc1=O`, which growth is on record?
A: 96.7%

Q: With `C=C(C)[C@@H]1CC[C@]2(C(=O)NS(=O)(=O)c3ccccc3)CC[C@]3(C)[C@H](CC[C@@H]4[C@@]5(C)CC[C@H](OC(=O)NS(=O)(=O)c6ccccc6)C(C)(C)[C@@H]5CC[C@]43C)[C@@H]12` as the molecule, how does the growth read?
A: 43.3%

tested on: K-562 leukemia; experiment: as above; details: 10 µM unless noted

Q: For `FC(F)(F)c1cc(-c2nnc3n2N=C(Cl)CS3)cc(C(F)(F)F)c1`, which growth is on record?
A: 83.4%

Q: With `COc1ccc(/C=C/c2nc3ccccc3c(=O)n2-c2ccc(C#Cc3ccc(C(C)(C)C)cc3)cc2C)c(OC)c1` as the molecule, how does the growth read?
A: 63.9%

Q: Which growth does the source give for `Cc1cc(O)c2cc3c(O)c(O)ccc3cc2c1` here?
A: 90.8%

Q: How did the growth turn out when `COc1ccc(-c2nc3ccccc3n3cccc23)cc1` was run?
A: 96.3%

Q: Which growth does the source give for `CCOC(=O)c1cc(C(=O)OCC)c(C)nc1C` here?
A: 91.4%

Q: Which growth does the source give for `CN1C(=O)N(C)C2C1NN=c1s/c(=C\c3ccc(Br)cc3)c(=O)n12` (centres undefined) here?
A: 10.7%

Q: Which growth does the source give for `CCC1N=C(N)N=C(N)N1c1ccc(Cl)cc1` (centres undefined) here?
A: 57.1%

Q: Which growth does the source give for `COc1cc(OC)cc(-c2ccc(-c3ccc(C(=N)N)s3)s2)c1` here?
A: -35.7% (active)

Q: `Cc1cccc(N=NC(=S)NNc2cccc(C)c2)c1` was tested. Which growth did it give?
A: 105%

Q: `CCn1c(Cc2ccccc2Nc2c(Cl)cccc2Cl)nnc1SCC(=O)Nc1cccc(OC)c1` was tested. Which growth did it give?
A: 62.6%

Q: With `NC(=S)N1N=C(c2ccc(Cl)cc2)CC1c1cc2ccccc2[nH]c1=O` (centres undefined) as the molecule, how does the growth read?
A: 112%

Q: With `CC(C)c1nc2ccccc2n1CC(=O)N/N=C/c1cccc(O)c1` as the molecule, how does the growth read?
A: 87%

Q: Which growth does the source give for `COc1ccc(Oc2nc(Nc3ccc(N4CCOCC4)cc3)ncc2NC(=O)Nc2cccc(OC)c2)cc1` here?
A: 57%

Q: Which growth does the source give for `Clc1cccc(CNc2c3ccccc3nc3ccccc23)c1` here?
A: 5.03% (active)

Q: For `C=C1C(=O)O[C@H]2[C@H]1CC/C(COC(=O)NCc1[nH]nc3ccccc13)=C\CC[C@@]1(C)O[C@@H]21`, which growth is on record?
A: 2.29% (active)

Q: `CC(=O)Oc1c(Cl)c(Cl)c(Cl)c(Cl)c1Cl` was tested. Which growth did it give?
A: 101%

Q: Which growth does the source give for `CC(=O)Nc1c(Br)cc2c(c1Br)Cc1cc(Br)ccc1-2` here?
A: 80.5%

Q: `Cc1ccc(C(CN(C)C)C(=O)c2ccccc2)cc1` (centres undefined) was tested. Which growth did it give?
A: -26.8% (active)

Q: `CCOC(=O)C(CCCCC(NC(C)=O)(C(=O)OCC)C(=O)OCC)(NC(C)=O)C(=O)OCC` was tested. Which growth did it give?
A: 108%

Q: With `O=[N+]([O-])c1ccc(SSc2ccc([N+](=O)[O-])cc2Cl)c(Cl)c1` as the molecule, how does the growth read?
A: 77.8%

Q: With `COc1cc(/C=C2\CN(C(=O)OC(C)(C)C)C/C(=C\c3ccc(O)c(OC)c3)C2=O)ccc1O` as the molecule, how does the growth read?
A: 80.1%

Q: `CNCCCn1c2c(c3ccc(Cl)cc3c1=O)C(=O)c1cc(OC)cnc1-2` was tested. Which growth did it give?
A: -66% (active)

Q: `O=C(/C=C/c1ccccc1)c1c[nH]c2ccccc2c1=O` was tested. Which growth did it give?
A: 11.1%

Q: With `N=C(N)c1ccc(-c2ccc(-c3ccco3)o2)cc1F` as the molecule, how does the growth read?
A: 1.49% (active)

Q: Which growth does the source give for `C[C@@H]1N=C(c2ccc3ccccc3c2)Nc2nc3ccccn3c2C1=O` here?
A: 27.6%

Q: Which growth does the source give for `COc1ccc2[nH]cc(C3(c4c[nH]c5ccc(OC)cc45)C(=O)Nc4ccc(F)cc43)c2c1` here?
A: -16.5% (active)

Q: `COc1cc(-c2nn(C(=O)NCCN3CCN(C)CC3)cc2-c2ccncc2)ccc1Cl` was tested. Which growth did it give?
A: 83.9%

Q: `COc1cc2c(c(OC)c1O)C(=O)C(OC)C(c1ccc(O)c(O)c1)O2` (centres undefined) was tested. Which growth did it give?
A: 6.8% (active)

Q: For `CCOC(=O)C1C(=O)C=C(c2ccccc2)CC1c1sc(N(C)Cc2ccccc2)nc1Cl` (centres undefined), which growth is on record?
A: 73%

Q: With `CC(C)[C@@H]1C=C2CC[C@H]3[C@](C)(CN)CCC[C@]3(C)[C@H]2CC1` as the molecule, how does the growth read?
A: 17.5%
